{
  "source": "PubChem BioAssay (Tox21)",
  "note": "Inconclusive results are not listed. Where a call stands in place of a potency, no number is given. A number with no mark means an inactive call. Active and inactive are the calls of the source. Calls come from the whole dose curve; as a rule, active = well fitted cell-killing curve with a large enough effect in the repeat runs; inconclusive = weak or mixed curves, or effect the other way; inactive = flat fitted curve, though single readings scatter. Potency is the fitted concentration of half-maximal effect.",
  "data": [
    {"assay": "qHTS assay to identify small molecule antagonists of the estrogen receptor alpha (ER-alpha) signaling pathway using the BG1 cell line in the presence of 0.1 nM 17-beta-estradiol - cell viability counter screen (AID 1259241); note: nearly all actives have a fitted effect of over 40% in size", "conditions": "VM7Luc4E2 (BG1) viability, CellTiter-Fluor protease, 22 h, 0.1 nM estradiol agonist added; series mostly up to 92.4 µM", "description": "National Center for Advancing Translational Sciences [NCATS]\nNIH Chemical Genomics Center [NCGC]\nU.S. Environmental Protection Agency [EPA]\nNational Institutes of Environmental Health Sciences [NIEHS]\nNational Toxicology Program [NTP]\nU.S. Food and Drug Administration [FDA]\nEstrogen receptor (ER), a member of the nuclear hormone receptor plays an important role in development, metabolic homeostasis and reproduction. Two subtypes of ER, ER-alpha and ER-beta, have similar expression patterns with some uniqueness in both types. Endocrine disrupting chemicals (EDCs) and their interactions with steroid hormone receptors like ER causes disruption of normal endocrine function. Therefore, it is important to understand the effect of environmental chemicals in ER signaling pathway. For identifying ER antagonists, VM7Luc4E2 cell line was used to screen against Tox21 compound libraries.\nVM7Luc4E2 cell line (provided by Denison MS, University of California) endogenously express full-length ER-alpha and is stably transfected with a plasmid containing four estrogen responsive elements (ERE) upstream of a luciferase reporter gene. The current screening for identification of ER-alpha inhibitors against Tox21 compound libraries used lower concentration (0.1 nM) of 17beta-Estradiol as a stimulator. The cytotoxicity of the Tox21 compound libraries against VM7Luc4E2 cell line was tested by measuring live-cell protease activity using CellTiter-Fluor assay in the same wells.\nTox21 Assay Protocol Summary:\nVM7Luc4E2 cells were cultured in phenol red free assay medium containing 10% charcoal stripped FBS for 5 days prior to the assay. The cells were dispensed at 4,000 cells/well in 4 uL of assay medium into white wall/solid-bottom 1536-well plates (Corning Life Sciences, Corning, NY) using a Multidrop Combi (ThermoFisher Scientific, Waltham, MA) dispenser. After the assay plates were incubated at 37C and 5% CO2 for 24 hr, 23 nL of compounds dissolved in DMSO, positive controls or DMSO only was transferred to the assay plates by a Pintool station (Kalypsys, San Diego, CA). The transfer of compounds was followed by the addition of 1 uL of 0.1 nM (final concentration) agonist (17beta-Estradiol)/assay medium using a Flying Reagent Dispenser (FRD, Aurora Discovery, San Diego, CA). The plates were incubated at 37C and 5% CO2 for 22 hr. For cytotoxicity assay, 1 uL of CellTiter-Fluor reagent (Promega Corporation, Madison, WI) was added to each well using the FRD and after 30 min incubation at 37C and 5% CO2, The fluorescence intensity was measured using ViewLux plate reader (PerkinElmer, Shelton, CT).", "values": [
      {"smiles": "CC1(C)O[C@@H]2C[C@H]3[C@@H]4CCC5=CC(=O)CC[C@]5(C)[C@@]4(F)[C@@H](O)C[C@]3(C)[C@]2(C(=O)CCl)O1", "Potency": "inactive"},
      {"smiles": "Cc1ccc(C)c(N)c1", "Potency": "inactive"},
      {"smiles": "C[C@@H]1CN(c2c(F)c(N)c3c(=O)c(C(=O)O)cn(C4CC4)c3c2F)C[C@H](C)N1", "activity change, negative = cytotoxicity": "1.55% [at 19 µM]"},
      {"smiles": "Cc1nnc(SCC2=C(C(=O)O)N3C(=O)[C@@H](NC(=O)Cn4cnnn4)[C@H]3SC2)s1", "Potency": "inactive"},
      {"smiles": "COc1ccc(Nc2ccc(OC)cc2)cc1", "Potency": "inactive"},
      {"smiles": "CN(CCCN1c2ccccc2CCc2ccccc21)CC(=O)c1ccc(Cl)cc1", "Potency": "inactive"},
      {"smiles": "CN(C)Cc1ccccc1", "Potency": "inactive"},
      {"smiles": "CCCN(CCC)C(=O)C(CCC(=O)O)NC(=O)c1ccccc1", "note": "(stereo not given)", "Potency": "inactive"},
      {"smiles": "O=C1CCCCC1C1CCCCC1", "note": "(stereo not given)", "Potency": "inactive"},
      {"smiles": "OCCN1CCN(CCO)CC1", "Potency": "inactive"},
      {"smiles": "O=C(CC(=O)C(F)(F)F)c1ccccc1", "Potency": "inactive"},
      {"smiles": "Cc1cccc(C)c1NC(=O)CN1CCCCCC1", "Potency": "inactive"},
      {"smiles": "COC(=O)c1ccc2cc(C(=O)OC)ccc2c1", "activity change, negative = cytotoxicity": "-8.86% [at 19 µM]"},
      {"smiles": "CCOc1ccc(NC(N)=O)cc1", "Potency": "inactive"},
      {"smiles": "OCCN(CCO)c1ccccc1", "Potency": "inactive"},
      {"smiles": "CC(=O)N[C@@H](CC(C)C)C(=O)O", "Potency": "inactive"},
      {"smiles": "COC(=O)C(C)O", "note": "(stereo not given)", "Potency": "inactive"},
      {"smiles": "CC(C)(C)c1cccc(O)c1", "Potency": "inactive"},
      {"smiles": "Cc1c[nH]c(=S)[nH]c1=O", "Potency": "inactive"},
      {"smiles": "NC1=NCC2c3ccccc3Cc3ccccc3N12", "note": "(stereo not given)", "Potency": "inactive"},
      {"smiles": "O=c1[nH]c(=O)n([C@H]2C[C@H](O)[C@@H](CO)O2)cc1C(F)(F)F", "Potency": "inactive"},
      {"smiles": "COC(=O)/C=C(/C)N", "Potency": "inactive"},
      {"smiles": "CC(C)=CCCC(C)CCOC=O", "note": "(stereo not given)", "Potency": "inactive"},
      {"smiles": "CCN(O)CC", "Potency": "inactive"},
      {"smiles": "O=C(CCCl)NCc1ccccc1", "Potency": "inactive"},
      {"smiles": "CCOc1ccccc1N", "Potency": "inactive"},
      {"smiles": "Nc1ccc(Oc2ccc(N)c(N)c2)cc1", "Potency": "48.6 µM (active)"},
      {"smiles": "CCCCCCCCCCCCCCCCOP(=O)([O-])OCC[N+](C)(C)C", "Potency": "inactive"},
      {"smiles": "Cc1cc(S(=O)(=O)O)c(N)cc1Cl", "Potency": "inactive"},
      {"smiles": "O=C1CCCc2ccccc21", "Potency": "inactive"},
      {"smiles": "C=Cc1ccccc1", "Potency": "inactive"},
      {"smiles": "CC(C)S", "Potency": "inactive"},
      {"smiles": "CC1=C(CC(=O)O)c2cc(F)ccc2/C1=C\\c1ccc(S(C)(=O)=O)cc1", "Potency": "inactive"},
      {"smiles": "CC1=C(O)C(=O)OC1C", "note": "(stereo not given)", "Potency": "inactive"},
      {"smiles": "C1CCOC1", "Potency": "inactive"},
      {"smiles": "O=C(O)C(=O)Cc1c[nH]c2ccccc12", "Potency": "inactive"},
      {"smiles": "CCC(=O)O[C@]1(C(=O)SCF)[C@H](C)C[C@H]2[C@@H]3C[C@H](F)C4=CC(=O)C=C[C@]4(C)[C@@]3(F)[C@@H](O)C[C@@]21C", "Potency": "inactive"},
      {"smiles": "CCCCCCC", "Potency": "inactive"},
      {"smiles": "CCCCC(=O)O[C@]1(C(=O)CO)[C@H](C)C[C@H]2[C@@H]3CCC4=CC(=O)C=C[C@]4(C)[C@@]3(F)[C@@H](O)C[C@@]21C", "Potency": "inactive"},
      {"smiles": "CCCCNc1cc(C(=O)O)cc(S(N)(=O)=O)c1Oc1ccccc1", "Potency": "inactive"}
    ]}
  ]
}
